In all, about 13,000 compounds were measured (“IFI”: median about 4, highest 2% from about 17 on). This excerpt belongs to a sample that is enriched for the highest values.

The nature of the assay: GSK_TCMDC: Inhibition Frequency Index (IFI). The number of non-kinase HTS assays where a compound showed > 50 % inhibition, expressed as a percentage of the number of such assays in which the compound was tested. It is filed as functional.
Compound `Oc1ccc2ccccc2c1CNCCC1CCCCC1` displayed an IFI of 2.96%.
Next, `FC(F)(F)c1ccc2[nH]c(-c3ccc(-c4cccc(CNCC5CCCO5)c4)s3)nc2c1` (stereo not drawn): 7.92%; `Cc1ccc(C)c(NC(=O)CC2C(=O)N(c3ccccc3)C(=S)N2Cc2ccco2)c1` (stereo not drawn): 0.76%.
The compound `COc1ccc(C(c2ccc(N(C)C)cc2)c2ccc(N(C)C)cc2)cc1` registered an IFI of 18.2%.
For `CN1CCN(c2nsc3ccc(-c4ccc(OCCN5CCCC5)cc4)cc23)CC1` the value was 12.2%.
For `N#Cc1ccc(CN2CCCN(Cc3cccc(NC(=O)c4ccc(-c5ccccc5)cc4)c3)CC2)cc1` the value was 8.28%.
Next, `COc1ccc2[nH]ccc(=NN=Cc3ccc(Cl)cc3)c2c1`: 0.74%.
`Cc1ccc(C2(CN3CCC(NC(=O)c4n[nH]cc4Cl)CC3)CCCCC2)cc1` gave an IFI of 8.33%.
For `Cc1cccc(-c2cccc(CNc3nc(NCCc4ccc(O)cc4)nc(N4CCNCC4)n3)c2)c1` the value was 12.7%; for `Cc1cc(N[C@@H](Cc2ccccc2)C(=O)NC2CCCC2)nc(NCc2ccccc2C)n1`, 4.88%.
Regarding `Cc1cc(OCC2CCN(c3ncc(C(=O)NC4CC4)cc3Cl)CC2)ccc1F`, the IFI was 9.8%.
For `Cc1nc2nc(N)nc(N)c2c(C)c1Cc1ccc([N+](=O)[O-])cc1` the value was 1.6%.
As to `CCn1c(-c2nonc2N)nc2c(-c3cccc(NC(=O)Nc4ccccc4OC)c3)ncc(OCCCN)c21`, the IFI amounted to 20.5%.
In the case of `Oc1ccc(CCNc2nc(NCCCOc3cccc(CN4CCCCC4)c3Cl)nc(N3CCNCC3)n2)cc1`, the IFI is 4.69%.
Next, `CS(=O)(=O)c1ccc2c(c1)CCN(CCC1CCC(NC(=O)C(=Cc3ccc(Cl)cc3Cl)c3ccc(-c4ccccc4)cc3)CC1)CC2` (stereo not drawn): 5.48%.
In the case of `C=CCNS(=O)(=O)c1ccc(NC(=O)C(C)Oc2ccc([N+](=O)[O-])cc2)cc1` (stereo not drawn), the IFI is 14.8%.
For `CC(C)(C)c1ccc(CN2CCC(NC(=O)c3ccc(-c4cccc(C(F)(F)F)c4)s3)CC2)cc1` the value was 13%; for `NS(=O)(=O)c1cccc(Nc2nc(N[C@@H]3CCNC3)nc3cc[nH]c(=O)c23)c1`, 18.2%; for `CC(=O)Oc1c(Cl)c(C)nc(C)c1-c1ccc(Oc2ccc(OC(F)(F)F)cc2)cc1`, 6.35%.
For `Cc1nc(-c2ccc(-c3ccc(NC(=O)c4coc5ccc(N6CC(C)N(C)C(C)C6)cc45)cc3)c(C)c2)no1` (stereo not drawn) the value was 4.08%; for `CN1CCN(CC2(Nc3nccc(NCc4ccc(Cl)cc4Cl)n3)CCCCC2)CC1`, 35.7%.
The compound `Cc1nnsc1C(=O)Nc1cccc(-c2cccc(-c3nc4cc(F)ccc4[nH]3)c2)c1` came in with an IFI of 6.42%.
`CC(C)(C)CCN1CCC(NC(=O)c2ccc(-c3cccc(C(F)(F)F)c3)s2)CC1` came in with an IFI of 15.8%.
The compound `CCCCCOc1ccc(C(=NC)N(CCCCC)CCCCC)c2ccccc12` displayed an IFI of 25.2%.
`N#Cc1cc(C(=O)c2cc(Cl)ccc2O)cn(-c2cc(Cl)cc(Cl)c2)c1=O` returned an IFI of 17.4%.
Next, `COc1ccc2nccc([C@@H](O)CN3CCC(NCc4nc5cc(F)cc(F)c5[nH]4)CC3)c2c1`: 3.65%.
Next, `CCc1c(CCNCCCCCCNCCc2ccc(OC)c(OC)c2CC)ccc(OC)c1OC`: 6.47%; `Cc1cc(N[C@@H](Cc2ccccc2)C(=O)NCc2cccc(F)c2)nc(NCCOc2ccccc2)n1`: 6.98%.
For `COc1ccc(-c2nccc(NC(=N)NCc3ccccc3)n2)cc1` the value was 10.7%; for `C[C@H](Cc1ccc(OCCCOc2ccc(C[C@@H](C)NC[C@H](O)c3cccc(Cl)c3)cc2)cc1)NC[C@H](O)c1cccc(Cl)c1`, 13.1%.
As to `Cc1ccoc1C(=O)Nc1cccc(-c2cccc(-c3nc4cc(C(F)(F)F)ccc4[nH]3)c2)c1`, the IFI amounted to 6.48%.
Next, `CCCCCCCN(CCCCCCC)CCCC(=O)Nc1ccnc2ccc(OC)cc12`: 7.87%; `O=S(=O)(NCCN1CCCC1)c1ccc(-c2cccc(CNCc3ccc(F)cc3)c2)s1`: 9.65%; `COc1c(Br)cc(Br)cc1-c1ccc(CN2CC3CCC2CC3)[nH]1`: 21.1%.
For `COc1c(OC)c(OC)c2ccccc2c1CCNCCCCNCCc1c(OC)c(OC)c(OC)c2ccccc12` the value was 18.3%.
Regarding `COc1ccc2nc(NC(N)=NC(=O)Nc3ccccc3)nc(C)c2c1`, the IFI stood at 0.81%.
For `CC(C)(C)NS(=O)(=O)c1cc(C(=O)N2CCC(CCN3CCC(C(=O)c4ccc(F)cc4)CC3)(c3cccc(F)c3)CC2)c(Cl)cc1F` the value was 3.55%; for `CC1(C)CCC(C)(C)c2c1ccc(C1CCN(CCCCNC(=O)c3ccc(-c4ccc(Cl)cc4)cc3)CC1)c2O`, 13.7%.
Compound `COc1cccc2c(NN=Cc3cccc(Cl)c3)ccnc12` showed an IFI of 3.62%.
Next, `O=C(NC1CCN(Cc2ccc(F)cc2)CC1)c1ccc(-c2cccc(C(F)(F)F)c2)s1`: 24.6%.
With `CCOc1c(CNCCCCCCNCc2ccc3ccccc3c2OCC)ccc2ccccc12`, the IFI was determined as 22%.
As to `COc1ccc(CNC2Cc3ccccc3C2)cc1-c1ccc(OC)c(S(=O)(=O)NCCN2CCCC2)c1`, the IFI came to 7.69%.
Consider `N=C(Nc1ccccc1)Nc1cccc(Cc2ccc([N+](=O)[O-])cc2)n1`, for which the IFI came out at 19.9%.
Next, `CC(C)CCCC(C)(C)NC[C@@H](O)[C@H](Cc1ccccc1)NC(=O)c1cccc(CCC2CC2)c1`: 22.4%.
For `O=C(Nc1ccc(CN2CCOCC2)cc1)c1ccc(-c2ccc(Cl)cc2)o1` the value was 2.78%; for `CC(C)C[C@H](NC(=O)c1cc2ccccc2s1)C(=O)N[C@H]1CCN(Cc2ccc(I)c(OC3CCN(C)C3)c2)C1` (stereo partly drawn), 16.7%.
For `CN(CCCCN)Cc1ccc(-c2ccc(Cl)cc2)cc1` the value was 4.44%.
Consider `CC(C)c1ccc(NC(=O)NCC2CCCN(CCCCCNC(=O)/C=C/c3ccc(Cl)c(Cl)c3)C2)cc1` (stereo not drawn), for which the IFI stood at 12.1%.
Next, `Cc1[nH]c(C)c(-c2ccc(-c3ccc(OC(F)(F)F)cc3)nc2)c(=O)c1Cl`: 1.69%; `Clc1ccc(OCCC2CCN(CCCCCCCN3CCC(CCOc4ccc(Cl)c(Cl)c4)CC3)CC2)cc1Cl`: 18.6%; `CCCCNc1c(C(=O)OCC)c(C)nc2c1[nH]c1ccccc12`: 2.17%.
Next, `CCOC(=O)c1ccc(NC(=O)Nc2ccc(-c3cccc(-c4nc5cccc(C)c5[nH]4)c3)cc2)cc1`: 7%; `COc1ccc(-c2ccccc2OCCCNc2nc(NCCc3ccc(O)cc3)nc(N3CCNCC3)n2)cc1`: 13.8%; `CCn1c(-c2nonc2N)nc2c(-c3cccc(NC(=O)Nc4ccc(C(F)(F)F)cc4)c3)ncc(OCCCN)c21`: 19.1%.
Next, `Cc1[nH]c(C)c(-c2ccc(OCc3cc(C(F)(F)F)cc(C(F)(F)F)c3)nc2)c(=O)c1Br`: 5.36%.
`Oc1ccc(CCNCCCCCCNCCc2ccc(Br)cc2)cc1O` showed an IFI of 5.15%.
For the compound `CCCCCCCNc1cc(C)nc2ccc(OC)cc12`, the IFI was found to be 7.3%.
Compound `NC(=O)C1CCN(Cc2ccc(-c3ccc(-c4nc5cc(F)ccc5[nH]4)cc3)cc2)CC1` displayed an IFI of 4.72%.
For `CN1CCN(c2ccc(Nc3ncc([N+](=O)[O-])c(Nc4ccccc4O)n3)cc2)CC1` the value was 6.99%.
For `CS(=O)(=O)c1ccc2[nH]c(-c3cc(-c4cccc(F)c4)cnc3N)nc2c1` the value was 6.45%.
For `COc1ccc2c(NN=Cc3ccc(Cl)cc3)ccnc2c1` the value was 2.26%; for `Cc1ccc(/C=C/C(=O)NC2CCC(N3CCC(c4ccccc4C)CC3)CC2)cc1F` (stereo not drawn), 13.3%; for `c1ccc2c(CNCCCN3CCN(CCCNCc4c5ccccc5cc5ccccc45)CC3)c3ccccc3cc2c1`, 15.3%.
`Cc1ccc(NC(=O)c2cc(S(=O)(=O)NC(C)(C)C)ccc2C)nc1` yielded an IFI of 0%.
Next, `Cc1ccc(/C=C/C(=O)NC2CCC(N3CCC(c4ccccc4C)CC3)CC2)cc1C` (stereo not drawn): 15%.
Next, `CCCCCCN(CCCCCC)CC(O)c1c(OC)ccc2ccccc12` (stereo not drawn): 5.93%.
For `CC1(C)NC(N)=NC(=N)N1OCCSCc1cc(Cl)sc1Cl` the value was 4.93%.
`O=C(CCC1CCCCC1)NCCNc1cccc2ccccc12` returned an IFI of 1.47%.
For `COc1ccc(CNCc2cccc(-c3ccc(-c4nc5cccc(C)c5[nH]4)s3)c2)cc1` the value was 10.4%.
Next, `Cc1cc(N(C)C)nc(Nc2ccc(NS(=O)(=O)c3ccccc3)cc2)n1`: 9.62%; `COc1ccccc1C1CCN(C2CCC(NC(=O)/C=C/c3ccc4c(c3)OC(F)(F)O4)CC2)CC1` (stereo not drawn): 9.84%; `COc1cc2nc(N3CCC(CNC(=O)c4ccc(-c5ccc(C#N)cc5C)cc4)CC3)nc(N)c2cc1OC`: 6.31%.
The compound `O=C(Nc1ccc(Cl)cc1)N[C@H]1CCN(Cc2ccc(OCCCN3CCCCC3)cc2)C1` returned an IFI of 7.14%.
Next, `CC1(C)NC(N)=NC(=N)N1OCCCSc1ccccc1`: 2.26%.
Next, `CC(C)CCNC(=O)C1Cc2c([nH]c3ccc(Br)cc23)C2(CCN(Cc3ccccc3)CC2)N1` (stereo not drawn): 7.04%; `C=CCOc1ccc2ccccc2c1CNCCCCCCNCc1c(OCC=C)ccc2ccccc12`: 19.6%.
Next, `CCCCN(CCCC)CCCCNc1c2ccc(Cl)cc2nc2ccc(OC)cc12`: 6.87%; `CCn1c(-c2nonc2N)nc2c(-c3cccc(NC(=O)Nc4cccc(C(F)(F)F)c4)c3)ncc(OCCCN)c21`: 14.6%; `FC(F)(F)c1ccc2[nH]c(-c3cccc(-c4cccc(CN5CCN(c6ccncc6)CC5)c4)c3)nc2c1`: 11.5%.
Consider `CCCCOc1ccc(CNCCCCCCNCc2ccc(OCCCC)c3ccccc23)c2ccccc12`, for which the IFI was found to be 17.8%.
For `CCOc1ccc2ccccc2c1CNCCCCCCNCc1c(OCC)ccc2ccccc12` the value was 13%; for `COc1ccc(/N=C(\N)Nc2ccccc2)nc1Cc1ccccc1`, 30.2%; for `CC1(C)NC(N)=NC(=N)N1OCCOc1ccc(Cc2ccccc2)cc1`, 4.41%.
Next, `O=C(Oc1ccc(C2CNCCc3c2cc(OC(=O)c2ccc(O)cc2)c(OC(=O)c2ccc(O)cc2)c3Cl)cc1)c1ccc(O)cc1` (stereo not drawn): 5.07%.
`O=S(=O)(NCCN1CCCC1)c1ccc(-c2cccc(CNCCc3cccs3)c2)cc1` returned an IFI of 9.52%.
Next, `CCC1(c2ccccc2)N=C(N)N(CCCc2ccccc2)C1=O` (stereo not drawn): 7.14%; `Cn1c(Nc2cc(C(C)(C)C)on2)nc2cc(Nc3ccnc(Nc4ccc(CS(C)(=O)=O)cc4)n3)ccc21`: 0.95%.
For `CCCCCCC1(C)N=C(N)N=C(N)C1c1ccc(Cl)c(Cl)c1` (stereo not drawn) the value was 2.78%.
